PubChem BioAssay (NCATS)
Results filed as inconclusive are left out. The source made the active and inactive calls. The call rests on the fitted dose curve; in most records, active means well fitted curve in the direction sought with a large enough effect; inconclusive means small, poorly fitted or top-dose-only effect, or another doubt; inactive means no such curve, though single readings can be large; an effect the other way counts as inactive or inconclusive.

Legend:
[1] = qHTS of pediatric cancer cell lines to identify multiple opportunities for drug repurposing: Primary screen for A673 cells (AID 1347092); further: nearly all actives have a fitted effect of over 45% in size; further: potency means the concentration at half of the fitted maximal effect
Summary of the method: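 Titration-based qHTS on A673 cells: MIPE compounds spanned 11 points (0.78 nM to 46 µM final), NPC compounds 8 points (0.59 nM to 46 µM final). Viability after 48 h was measured by ATP luminescence.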

[2] = qHTS of pediatric cancer cell lines to identify multiple opportunities for drug repurposing: Primary screen for SK-N-MC cells (AID 1347093); further: potency means the concentration at half of the fitted maximal effect
Summary of the method: (§1)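 Metabolically active cells were quantified by ATP-dependent luminescence (CellTiter-Glo, 15 min at room temperature) following 48 h treatment. Cells had been plated at 500-1,000 per well and settled for 5 h beforehand.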

[3] = qHTS of pediatric cancer cell lines to identify multiple opportunities for drug repurposing: Primary screen for BT-37 cells (AID 1347094); further: potency means the concentration at half of the fitted maximal effect
Summary of the method: (§2)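 Cells plated at 500-1,000/well in growth medium, compounds added after 5 h. MIPE tested at 11 points (from 0.78 nM), NPC at 8 points (from 0.59 nM). CellTiter-Glo luminescence after 48 h; concentration-response curves from primary screen.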

[4] = qHTS of pediatric cancer cell lines to identify multiple opportunities for drug repurposing: Primary screen for NB-EBc1 cells (AID 1347095); further: potency means the concentration at half of the fitted maximal effect
Summary of the method: as §2

[5] = qHTS of pediatric cancer cell lines to identify multiple opportunities for drug repurposing: Primary screen for Saos-2 cells (AID 1347097); further: nearly all actives have a fitted effect of over 40% in size; further: potency means the concentration at half of the fitted maximal effect
Summary of the method: as §2

[6] = qHTS of pediatric cancer cell lines to identify multiple opportunities for drug repurposing: Primary screen for SK-N-SH cells (AID 1347098); further: nearly all actives have a fitted effect of over 65% in size; further: potency means the concentration at half of the fitted maximal effect
Summary of the method: (§3)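 Cells (500-1,000/well) rested 5 h, then received compounds for 48 h; metabolically active cells were measured by CellTiter-Glo luminescence. Final concentrations spanned up to 46 µM (MIPE, 11-point) or 0.59 nM-46 µM (NPC, 8-point) in primary screens, 11-point in follow-ups.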

[7] = qHTS of pediatric cancer cell lines to identify multiple opportunities for drug repurposing: Primary screen for NB1643 cells (AID 1347099); further: nearly all actives have a fitted effect of over 50% in size; further: potency means the concentration at half of the fitted maximal effect
Summary of the method: as §2

[8] = qHTS of pediatric cancer cell lines to identify multiple opportunities for drug repurposing: Primary screen for LAN-5 cells (AID 1347100); further: potency means the concentration at half of the fitted maximal effect
Summary of the method: (§4)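 Cells (500-1,000/well) in growth media were settled 5 h at 37 degrees C, then given compounds for 48 h. Viability was read as CellTiter-Glo luminescence. Primary runs used MIPE at 11 points (0.78 nM-46 µM) and NPC at 8 points (0.59 nM-46 µM); follow-ups used 11 points.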

[9] = qHTS of pediatric cancer cell lines to identify multiple opportunities for drug repurposing: Primary screen for BT-12 cells (AID 1347101); further: nearly all actives have a fitted effect of over 25% in size; further: potency means the concentration at half of the fitted maximal effect
Summary of the method: as §3

[10] = qHTS of pediatric cancer cell lines to identify multiple opportunities for drug repurposing: Primary screen for OHS-50 cells (AID 1347103); further: nearly all actives have a fitted effect of over 40% in size; further: potency means the concentration at half of the fitted maximal effect
Summary of the method: as §3

[11] = qHTS of pediatric cancer cell lines to identify multiple opportunities for drug repurposing: Primary screen for RD cells (AID 1347104); further: nearly all actives have a fitted effect of over 55% in size; further: potency means the concentration at half of the fitted maximal effect
Summary of the method: as §2

[12] = qHTS of pediatric cancer cell lines to identify multiple opportunities for drug repurposing: Primary screen for Rh30 cells (AID 1347107); further: nearly all actives have a fitted effect of over 75% in size; further: potency means the concentration at half of the fitted maximal effect
Summary of the method: as §4

[13] = qHTS of pediatric cancer cell lines to identify multiple opportunities for drug repurposing: Primary screen for Rh18 cells (AID 1347102); further: nearly all actives have a fitted effect of over 65% in size; further: potency means the concentration at half of the fitted maximal effect
Summary of the method: as §4

[14] = qHTS of pediatric cancer cell lines to identify multiple opportunities for drug repurposing: Primary screen for MG 63 (6-TG R) cells (AID 1347105); further: nearly all actives have a fitted effect of over 50% in size; further: potency means the concentration at half of the fitted maximal effect
Summary of the method: as §2

[15] = qHTS of pediatric cancer cell lines to identify multiple opportunities for drug repurposing: Primary screen for Rh41 cells (AID 1347108); further: nearly all actives have a fitted effect of over 70% in size; further: potency means the concentration at half of the fitted maximal effect
Summary of the method: as §2

[16] = qHTS of pediatric cancer cell lines to identify multiple opportunities for drug repurposing: Primary screen for U-2 OS cells (AID 1347096); further: nearly all actives have a fitted effect of over 50% in size
Summary of the method: as §4

[17] = qHTS of pediatric cancer cell lines to identify multiple opportunities for drug repurposing: Primary screen for control Hh wild type fibroblast cells (AID 1347106);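 further: series mostly up to about 46 µM; a drop in luminescence marks cytotoxicity and a rise apparent proliferation; nearly all actives have a fitted effect of over 55% in size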
Summary of the method: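 Viability after 48 h compound treatment at 37C, 500-1,000 cells/well, read as ATP luminescence with CellTiter-Glo. Primary screens used 11-point (MIPE, 0.78 nM-46 µM) or 8-point (NPC, 0.59 nM-46 µM) final concentrations; follow-up screens used 11-point dilutions.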

[18] = qHTS of pediatric cancer cell lines to identify multiple opportunities for drug repurposing: Confirmatory screen for NB1643 cells (AID 1347109); further: nearly all actives have a fitted effect of over 45% in size; further: potency means the concentration at half of the fitted maximal effect
Summary of the method: as §4

[19] = qHTS of pediatric cancer cell lines to identify multiple opportunities for drug repurposing: Confirmatory screen for A673 cells (AID 1347110);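 further: cells exposed to compound for 48 h before the viability read; nearly all actives have a fitted effect of over 65% in size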; further: potency means the concentration at half of the fitted maximal effect
Summary of the method: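 Forty-eight-hour viability assay. Follow-up compounds ran at 11-point dilutions; positive control bortezomib at 2.3 uM final, neutral control DMSO.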

[20] = qHTS of pediatric cancer cell lines to identify multiple opportunities for drug repurposing: Confirmatory screen for SK-N-MC cells (AID 1347111);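 further: potency means the concentration at half of the fitted maximal effect; cells exposed to compound for 48 h before the readout; nearly all actives have a fitted effect of over 70% in size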
Summary of the method: as §1

Row | Structure (SMILES) | Potency [1] | Potency [2] | Potency [3] | Potency [4] | Potency [5] | Potency [6] | Potency [7] | Potency [8] | Potency [9] | Potency [10] | Potency [11] | Potency [12] | Potency [13] | Potency [14] | Potency [15] | Potency [16] | Potency [17] | Potency [18] | Potency [19] | Potency [20]
1 | NC(CO)(CO)CCc1ccc(Sc2cccc(OCc3ccccc3)c2)cc1Cl | 14.8 µM (active) | 2.64 µM (active) | 19.3 µM (active) | 1.87 µM (active) | 29.6 µM (active) | 19.2 µM (active) | 16.6 µM (active) | 4.18 µM (active) | 30.6 µM (active) | 27.3 µM (active) | 33.2 µM (active) | inactive |  |  |  |  |  |  |  | 
2 | Clc1ccc(C(c2ccc(Cl)cc2)n2cc[n+](CC(OCc3ccc(Cl)cc3Cl)c3ccc(Cl)cc3Cl)c2)cc1 (stereo not drawn) | 18.7 µM (active) | 7.43 µM (active) | 21.7 µM (active) | 23.5 µM (active) | 11.8 µM (active) |  | 23.5 µM (active) | 18.7 µM (active) | 21.7 µM (active) | 17.2 µM (active) | 33.2 µM (active) | 18.7 µM (active) | 23.5 µM (active) | 23.5 µM (active) | 18.7 µM (active) |  |  |  |  | 
3 | CC(C)(C)NC(=O)Nc1cccc(Nc2ncc(F)c(NC(C)(C)CO)n2)c1 | 18.7 µM (active) | 3.32 µM (active) | inactive |  | inactive |  |  |  |  | inactive | inactive | inactive | inactive | inactive |  | inactive | inactive |  |  | 
4 | C[C@H](NC(=O)c1sccc1OCc1ccc(Cl)cc1)c1ccccc1 | 23.5 µM (active) | 13.2 µM (active) | 27.3 µM (active) |  |  | inactive | 23.5 µM (active) | inactive | 19.3 µM (active) | 12.2 µM (active) | 29.6 µM (active) | 18.7 µM (active) | inactive |  | 16.6 µM (active) | inactive | inactive |  |  | 
5 | NC1=N[C@@]2(c3cc(NC(=O)c4ccc(F)cn4)ccc3F)COC[C@@H]2CS1 | 0.0074 µM (active) | 0.833 µM (active) | 0.122 µM (active) | 1.87 µM (active) |  |  | inactive |  | 0.153 µM (active) | 0.137 µM (active) |  | inactive |  | 23.5 µM (active) | 18.7 µM (active) | inactive | inactive | inactive | inactive | 
6 | CC1(C)CCC[C@@]2(C)[C@@H]1CC[C@@]1(C)OC(=O)C[C@H]21 | inactive | 8.33 µM (active) | inactive | inactive |  |  | inactive | inactive | inactive |  | inactive | inactive | inactive | inactive | inactive | inactive | inactive | inactive | inactive | 26.1 µM (active)
7 | CC(C)C[C@H](CC(=O)O)C(=O)N[C@@H](Cc1c[nH]c2ccccc12)C(=O)N[C@@H](C)c1ccccc1 | 1.87 µM (active) | 1.66 µM (active) | 3.06 µM (active) | 1.05 µM (active) |  |  |  | 2.64 µM (active) |  |  | inactive | inactive |  | inactive | inactive | inactive | inactive |  |  | 
8 | CC[C@]1(O)C[C@@H]2CN(CCc3c([nH]c4ccccc34)[C@@](C(=O)OC)(c3cc4c(cc3OC)N(C=O)[C@@H]3C45CCN4CC=C[C@](CC)([C@H]45)[C@@H](OC(C)=O)[C@]3(O)C(=O)OC)C2)C1 (stereo partly drawn) | 11.8 µM (active) | 20.9 µM (active) | inactive |  | inactive |  |  | inactive |  | inactive |  | inactive |  | inactive |  | inactive | inactive | inactive | inactive | 
9 | CS(=O)c1ccc(-c2nc(-c3ccc(F)cc3)c(-c3ccncc3)[nH]2)cc1 (stereo not drawn) | 34 µM (active) | 8.55 µM (active) | 17.7 µM (active) |  | 10.8 µM (active) |  |  |  | 44.4 µM (active) | 44.4 µM (active) | 42.9 µM (active) |  | inactive | inactive |  | inactive | inactive |  |  | 
10 | Cc1ccc(C(C)(O)c2nc3ccccc3s2)c(C)c1 (stereo not drawn) | 2.96 µM (active) | 1.87 µM (active) | 3.85 µM (active) | 1.32 µM (active) |  |  |  |  |  |  | inactive | inactive | inactive |  | inactive | inactive | inactive |  |  | 
11 | O=C(CCN1CCN(C(=O)OCc2cc(Cl)cc(Cl)c2)CC1)c1ccc2[nH]c(=O)oc2c1 | inactive | inactive | inactive | inactive |  |  |  | inactive |  | inactive | inactive | inactive | inactive | inactive |  | inactive | inactive |  |  | 
12 | O=C(NCc1ccccc1)c1csc(Nc2ccncn2)n1 | 23.5 µM (active) | 20.9 µM (active) | 17.2 µM (active) | 14.8 µM (active) | 11.8 µM (active) |  | 13.2 µM (active) |  | 19.3 µM (active) |  | 29.6 µM (active) |  | 23.5 µM (active) | 23.5 µM (active) | 9.35 µM (active) |  |  |  |  | 
13 | CC(C)(C(=O)NCC(F)(F)C(F)(F)F)C(=O)N[C@@H]1C(=O)Nc2ccccc2-c2ccccc21 | 0.0935 µM (active) | 3.72 µM (active) | 0.769 µM (active) | 4.69 µM (active) |  |  |  | 0.662 µM (active) | 1.09 µM (active) | 1.53 µM (active) |  |  | inactive | inactive |  | inactive | inactive | inactive | inactive | 
14 | CN(C)C1CCN(C(=O)c2ccc(NC(=O)Nc3nc(N4CCOCC4)nc(N4CCOCC4)n3)cc2)CC1 | 0.0118 µM (active) | 0.0166 µM (active) | 0.0273 µM (active) | 1.32 µM (active) | 0.166 µM (active) |  | 0.372 µM (active) | 0.187 µM (active) |  | 0.0217 µM (active) | 0.0662 µM (active) | inactive | 0.0526 µM (active) | 0.0935 µM (active) | 0.0935 µM (active) |  |  | 0.928 µM (active) | 0.0737 µM (active) | 0.208 µM (active)
